# Results taken from paper PMC7862700, “An all-to-all approach to the identification of sequence-specific readers for epigenetic DNA modifications on cytosine”.
# What was measured:
# Experiment in all cases: DAPPL (digital affinity profiling via proximity ligation, sequencing); 10 mM Tris-HCl pH 7.5, 50 mM NaCl, 1 mM DTT, 4% glycerol, room temperature, 30 min; GST-TFs on glutathione beads, 16-mer random dsDNA library, 0.1% formaldehyde crosslink after washing; high values mean tight binding
# Conditions in all cases: protein: recombinant; tags: N-terminal GST; dsDNA, one strand shown
# FLI1 = molecular target: T1, FLI1 (Homo sapiens, UniProt Q01543 1-452)
# T1 sequence: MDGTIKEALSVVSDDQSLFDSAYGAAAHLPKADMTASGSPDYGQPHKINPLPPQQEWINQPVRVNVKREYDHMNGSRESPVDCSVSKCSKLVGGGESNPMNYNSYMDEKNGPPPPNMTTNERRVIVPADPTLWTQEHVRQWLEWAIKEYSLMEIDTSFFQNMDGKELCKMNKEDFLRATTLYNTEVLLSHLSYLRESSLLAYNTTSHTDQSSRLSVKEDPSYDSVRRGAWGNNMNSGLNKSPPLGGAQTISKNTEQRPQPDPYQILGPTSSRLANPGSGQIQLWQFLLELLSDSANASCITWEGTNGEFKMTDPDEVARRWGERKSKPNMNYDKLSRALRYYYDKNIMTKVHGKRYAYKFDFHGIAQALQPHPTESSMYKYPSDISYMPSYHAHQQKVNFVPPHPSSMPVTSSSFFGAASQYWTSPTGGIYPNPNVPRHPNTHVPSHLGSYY
# Summary of the method: (§1)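 Pools were built from human transcription factors expressed in yeast as GST fusions, captured on glutathione beads and DNA-barcoded, along with a tag-only sample. Incubation with 200 nmole of a 16-mer random double-stranded DNA library lasted 30 min at room temperature in Tris/NaCl/DTT/glycerol buffer, and was followed by washing, 0.1% formaldehyde crosslinking, proximity ligation, PCR amplification and Illumina NextSeq500 sequencing. Binding signal is the quotient of each hexamer's read frequency for a factor and its frequency for the tag-only sample.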
# ELK1 = molecular target: T2, ELK1 (Homo sapiens, UniProt P19419 1-428)
# T2 sequence: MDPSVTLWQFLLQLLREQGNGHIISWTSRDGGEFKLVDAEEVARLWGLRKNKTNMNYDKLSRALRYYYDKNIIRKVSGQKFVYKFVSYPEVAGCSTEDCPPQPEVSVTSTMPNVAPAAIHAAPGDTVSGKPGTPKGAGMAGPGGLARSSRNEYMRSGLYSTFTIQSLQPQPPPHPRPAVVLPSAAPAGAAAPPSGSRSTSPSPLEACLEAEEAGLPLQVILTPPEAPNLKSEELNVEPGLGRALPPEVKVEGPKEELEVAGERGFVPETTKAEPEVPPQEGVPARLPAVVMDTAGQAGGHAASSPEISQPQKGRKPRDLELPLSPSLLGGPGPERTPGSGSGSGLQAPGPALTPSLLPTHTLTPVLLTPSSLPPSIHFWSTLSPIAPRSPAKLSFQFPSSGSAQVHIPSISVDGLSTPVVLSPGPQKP
# Summary of the method: as §1
# GABPA = molecular target: T3, GABPA (Homo sapiens, UniProt Q06546 1-454)
# T3 sequence: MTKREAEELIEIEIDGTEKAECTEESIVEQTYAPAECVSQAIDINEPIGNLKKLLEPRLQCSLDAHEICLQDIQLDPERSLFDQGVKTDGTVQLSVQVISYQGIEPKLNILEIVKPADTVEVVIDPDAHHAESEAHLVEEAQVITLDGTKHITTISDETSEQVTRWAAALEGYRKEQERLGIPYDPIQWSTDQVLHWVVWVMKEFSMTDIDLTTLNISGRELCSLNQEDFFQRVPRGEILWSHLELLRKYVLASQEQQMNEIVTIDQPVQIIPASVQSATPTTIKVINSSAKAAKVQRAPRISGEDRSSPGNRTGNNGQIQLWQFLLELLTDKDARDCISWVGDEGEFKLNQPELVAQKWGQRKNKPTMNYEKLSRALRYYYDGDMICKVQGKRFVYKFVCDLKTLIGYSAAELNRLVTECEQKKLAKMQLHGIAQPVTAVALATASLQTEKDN
# Summary of the method: as §1
# ERG = molecular target: T4, ERG (Homo sapiens, UniProt P11308 1-479)
# T4 sequence: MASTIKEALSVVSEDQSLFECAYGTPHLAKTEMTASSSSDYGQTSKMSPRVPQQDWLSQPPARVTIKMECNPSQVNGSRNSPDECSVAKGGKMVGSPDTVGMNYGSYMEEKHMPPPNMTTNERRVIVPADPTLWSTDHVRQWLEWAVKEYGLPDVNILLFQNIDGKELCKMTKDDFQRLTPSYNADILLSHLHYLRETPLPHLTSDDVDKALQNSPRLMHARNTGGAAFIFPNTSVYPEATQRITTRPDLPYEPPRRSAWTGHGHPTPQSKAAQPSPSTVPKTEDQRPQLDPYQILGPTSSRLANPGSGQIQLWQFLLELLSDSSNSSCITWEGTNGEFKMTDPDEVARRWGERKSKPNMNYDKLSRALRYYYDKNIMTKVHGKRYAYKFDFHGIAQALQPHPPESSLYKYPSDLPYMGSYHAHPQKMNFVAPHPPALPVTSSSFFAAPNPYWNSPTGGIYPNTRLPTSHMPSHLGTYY
# Summary of the method: as §1
# ELF1 = ELF1 (Homo sapiens, UniProt P32519 1-619)
# Summary of the method: as §1
# EHF = molecular target: T5, EHF (Homo sapiens, UniProt Q9NZC4 1-300)
# T5 sequence: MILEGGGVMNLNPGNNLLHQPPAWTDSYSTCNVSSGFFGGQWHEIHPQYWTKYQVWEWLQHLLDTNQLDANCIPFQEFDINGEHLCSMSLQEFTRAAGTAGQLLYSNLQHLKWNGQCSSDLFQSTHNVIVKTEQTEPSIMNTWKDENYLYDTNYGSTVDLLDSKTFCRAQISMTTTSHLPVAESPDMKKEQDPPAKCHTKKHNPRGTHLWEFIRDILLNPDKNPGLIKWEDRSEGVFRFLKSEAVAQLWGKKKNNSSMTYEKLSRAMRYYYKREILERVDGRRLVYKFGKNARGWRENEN
# Summary of the method: as §1
# SPI1 = SPI1 (Homo sapiens, UniProt P17947 1-270)
# Summary of the method: as §1
# SPIB = SPIB (Homo sapiens, UniProt Q01892 1-262)
# Summary of the method: as §1
# ELK3 = molecular target: T6, ELK3 (Homo sapiens, UniProt P41970 1-407)
# T6 sequence: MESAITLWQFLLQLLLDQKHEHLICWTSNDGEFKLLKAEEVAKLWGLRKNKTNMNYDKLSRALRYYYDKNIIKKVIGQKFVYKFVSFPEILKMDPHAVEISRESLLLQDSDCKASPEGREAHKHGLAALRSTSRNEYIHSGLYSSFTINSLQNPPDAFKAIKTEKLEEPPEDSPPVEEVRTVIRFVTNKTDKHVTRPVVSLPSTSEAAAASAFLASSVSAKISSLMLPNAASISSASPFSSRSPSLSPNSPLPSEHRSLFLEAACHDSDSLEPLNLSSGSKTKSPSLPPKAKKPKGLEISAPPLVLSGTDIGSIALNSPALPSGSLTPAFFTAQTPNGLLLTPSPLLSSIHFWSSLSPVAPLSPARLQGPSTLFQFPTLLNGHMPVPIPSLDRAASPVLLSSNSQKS
# Summary of the method: as §1
# ELF1, sequence (P32519 whole entry): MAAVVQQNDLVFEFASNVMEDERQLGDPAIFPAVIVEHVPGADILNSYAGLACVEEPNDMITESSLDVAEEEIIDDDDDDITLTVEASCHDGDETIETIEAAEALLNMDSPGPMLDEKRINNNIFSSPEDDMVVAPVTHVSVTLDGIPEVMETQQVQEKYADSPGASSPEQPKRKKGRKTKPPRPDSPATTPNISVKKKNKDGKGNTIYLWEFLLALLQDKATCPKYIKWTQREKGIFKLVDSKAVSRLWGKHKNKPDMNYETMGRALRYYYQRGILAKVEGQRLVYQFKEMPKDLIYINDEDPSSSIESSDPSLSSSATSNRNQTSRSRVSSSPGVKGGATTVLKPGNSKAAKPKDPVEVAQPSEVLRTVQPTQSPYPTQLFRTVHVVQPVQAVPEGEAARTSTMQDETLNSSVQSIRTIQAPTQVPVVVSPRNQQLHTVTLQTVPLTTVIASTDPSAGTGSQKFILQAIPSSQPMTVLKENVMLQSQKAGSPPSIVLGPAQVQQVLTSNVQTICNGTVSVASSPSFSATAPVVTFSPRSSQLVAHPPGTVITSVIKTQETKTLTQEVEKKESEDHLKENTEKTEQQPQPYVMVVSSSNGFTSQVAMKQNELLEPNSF
# SPIB, sequence (Q01892 whole entry): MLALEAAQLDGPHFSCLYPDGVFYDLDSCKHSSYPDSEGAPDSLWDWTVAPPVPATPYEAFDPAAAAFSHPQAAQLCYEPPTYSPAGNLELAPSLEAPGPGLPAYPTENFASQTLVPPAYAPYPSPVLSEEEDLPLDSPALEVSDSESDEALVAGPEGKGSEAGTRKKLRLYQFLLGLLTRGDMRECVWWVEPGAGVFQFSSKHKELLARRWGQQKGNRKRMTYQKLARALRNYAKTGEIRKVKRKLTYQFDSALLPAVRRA
Sequence,binding signal (FLI1),binding signal (ELK1),binding signal (GABPA),binding signal (ERG),binding signal (ELF1),binding signal (EHF),binding signal (SPI1),binding signal (SPIB),binding signal (ELK3)
ATGCCC,"1.38 fold enrichment (6-mer frequency, TF over GST control)","1.38 fold enrichment (6-mer frequency, TF over GST control)","1.33 fold enrichment (6-mer frequency, TF over GST control)","1.28 fold enrichment (6-mer frequency, TF over GST control)","1.32 fold enrichment (6-mer frequency, TF over GST control)","1.26 fold enrichment (6-mer frequency, TF over GST control)","1.2 fold enrichment (6-mer frequency, TF over GST control)","1.23 fold enrichment (6-mer frequency, TF over GST control)","1.2 fold enrichment (6-mer frequency, TF over GST control)"
ACATGT,"1.23 fold enrichment (6-mer frequency, TF over GST control)","1.14 fold enrichment (6-mer frequency, TF over GST control)","1.05 fold enrichment (6-mer frequency, TF over GST control)","1.11 fold enrichment (6-mer frequency, TF over GST control)","1.19 fold enrichment (6-mer frequency, TF over GST control)","1.09 fold enrichment (6-mer frequency, TF over GST control)","1.14 fold enrichment (6-mer frequency, TF over GST control)","1.15 fold enrichment (6-mer frequency, TF over GST control)","1.06 fold enrichment (6-mer frequency, TF over GST control)"
CGACTT,"1.84 fold enrichment (6-mer frequency, TF over GST control)","1.85 fold enrichment (6-mer frequency, TF over GST control)","1.58 fold enrichment (6-mer frequency, TF over GST control)","1.84 fold enrichment (6-mer frequency, TF over GST control)","1.69 fold enrichment (6-mer frequency, TF over GST control)","1.8 fold enrichment (6-mer frequency, TF over GST control)","1.9 fold enrichment (6-mer frequency, TF over GST control)","1.79 fold enrichment (6-mer frequency, TF over GST control)","1.94 fold enrichment (6-mer frequency, TF over GST control)"
TGACTA,"1.14 fold enrichment (6-mer frequency, TF over GST control)","1.08 fold enrichment (6-mer frequency, TF over GST control)","1.08 fold enrichment (6-mer frequency, TF over GST control)","1.03 fold enrichment (6-mer frequency, TF over GST control)","1.09 fold enrichment (6-mer frequency, TF over GST control)","1.11 fold enrichment (6-mer frequency, TF over GST control)","1.14 fold enrichment (6-mer frequency, TF over GST control)","1.17 fold enrichment (6-mer frequency, TF over GST control)","1.14 fold enrichment (6-mer frequency, TF over GST control)"
CTCAGC,"1.15 fold enrichment (6-mer frequency, TF over GST control)","1.22 fold enrichment (6-mer frequency, TF over GST control)","1.38 fold enrichment (6-mer frequency, TF over GST control)","1.24 fold enrichment (6-mer frequency, TF over GST control)","1.3 fold enrichment (6-mer frequency, TF over GST control)","1.28 fold enrichment (6-mer frequency, TF over GST control)","1.23 fold enrichment (6-mer frequency, TF over GST control)","1.35 fold enrichment (6-mer frequency, TF over GST control)","1.12 fold enrichment (6-mer frequency, TF over GST control)"
AACACG,"1.26 fold enrichment (6-mer frequency, TF over GST control)","1.23 fold enrichment (6-mer frequency, TF over GST control)","1.1 fold enrichment (6-mer frequency, TF over GST control)","1.22 fold enrichment (6-mer frequency, TF over GST control)","1.18 fold enrichment (6-mer frequency, TF over GST control)","1.14 fold enrichment (6-mer frequency, TF over GST control)","1.17 fold enrichment (6-mer frequency, TF over GST control)","1.13 fold enrichment (6-mer frequency, TF over GST control)","1.16 fold enrichment (6-mer frequency, TF over GST control)"
TATACT,"1.25 fold enrichment (6-mer frequency, TF over GST control)","1.41 fold enrichment (6-mer frequency, TF over GST control)","1.43 fold enrichment (6-mer frequency, TF over GST control)","1.29 fold enrichment (6-mer frequency, TF over GST control)","1.39 fold enrichment (6-mer frequency, TF over GST control)","1.39 fold enrichment (6-mer frequency, TF over GST control)","1.35 fold enrichment (6-mer frequency, TF over GST control)","1.36 fold enrichment (6-mer frequency, TF over GST control)","1.43 fold enrichment (6-mer frequency, TF over GST control)"
CTTACA,"1.28 fold enrichment (6-mer frequency, TF over GST control)","1.3 fold enrichment (6-mer frequency, TF over GST control)","1.32 fold enrichment (6-mer frequency, TF over GST control)","1.21 fold enrichment (6-mer frequency, TF over GST control)","1.24 fold enrichment (6-mer frequency, TF over GST control)","1.33 fold enrichment (6-mer frequency, TF over GST control)","1.22 fold enrichment (6-mer frequency, TF over GST control)","1.21 fold enrichment (6-mer frequency, TF over GST control)","1.24 fold enrichment (6-mer frequency, TF over GST control)"
AGTACT,"1.22 fold enrichment (6-mer frequency, TF over GST control)","1.41 fold enrichment (6-mer frequency, TF over GST control)","1.19 fold enrichment (6-mer frequency, TF over GST control)","1.25 fold enrichment (6-mer frequency, TF over GST control)","1.22 fold enrichment (6-mer frequency, TF over GST control)","1.27 fold enrichment (6-mer frequency, TF over GST control)","1.25 fold enrichment (6-mer frequency, TF over GST control)","1.13 fold enrichment (6-mer frequency, TF over GST control)","1.44 fold enrichment (6-mer frequency, TF over GST control)"
ATGTCA,"1.14 fold enrichment (6-mer frequency, TF over GST control)","1.1 fold enrichment (6-mer frequency, TF over GST control)","1.14 fold enrichment (6-mer frequency, TF over GST control)","1.17 fold enrichment (6-mer frequency, TF over GST control)","1.16 fold enrichment (6-mer frequency, TF over GST control)","1.15 fold enrichment (6-mer frequency, TF over GST control)","1.08 fold enrichment (6-mer frequency, TF over GST control)","1.19 fold enrichment (6-mer frequency, TF over GST control)","1.02 fold enrichment (6-mer frequency, TF over GST control)"
TACAGG,"1.32 fold enrichment (6-mer frequency, TF over GST control)","1.16 fold enrichment (6-mer frequency, TF over GST control)","1.21 fold enrichment (6-mer frequency, TF over GST control)","1.22 fold enrichment (6-mer frequency, TF over GST control)","1.13 fold enrichment (6-mer frequency, TF over GST control)","1.17 fold enrichment (6-mer frequency, TF over GST control)","1.12 fold enrichment (6-mer frequency, TF over GST control)","1.2 fold enrichment (6-mer frequency, TF over GST control)","1.03 fold enrichment (6-mer frequency, TF over GST control)"
TTTATT,"1.36 fold enrichment (6-mer frequency, TF over GST control)","1.25 fold enrichment (6-mer frequency, TF over GST control)","1.24 fold enrichment (6-mer frequency, TF over GST control)","1.26 fold enrichment (6-mer frequency, TF over GST control)","1.19 fold enrichment (6-mer frequency, TF over GST control)","1.31 fold enrichment (6-mer frequency, TF over GST control)","1.25 fold enrichment (6-mer frequency, TF over GST control)","1.32 fold enrichment (6-mer frequency, TF over GST control)","1.31 fold enrichment (6-mer frequency, TF over GST control)"
AATCGC,"1.12 fold enrichment (6-mer frequency, TF over GST control)","1.09 fold enrichment (6-mer frequency, TF over GST control)","1.14 fold enrichment (6-mer frequency, TF over GST control)","1.07 fold enrichment (6-mer frequency, TF over GST control)","1.13 fold enrichment (6-mer frequency, TF over GST control)","1.16 fold enrichment (6-mer frequency, TF over GST control)","1.05 fold enrichment (6-mer frequency, TF over GST control)","1.08 fold enrichment (6-mer frequency, TF over GST control)","1.16 fold enrichment (6-mer frequency, TF over GST control)"
